# Test results as given in the supplement of paper PMC4466140.
# Molecular target: AgAbp1
# Experiment: SPOT peptide array binding signal intensity (averaged, normalized) (arbitrary units (background-subtracted, floor 0; scale differs between SH3 domains)); higher = stronger binding of the SH3 domain to the peptide
# In short: (§1)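 Spot intensities were captured after detection with anti-GST antibody, an HRP-linked anti-mouse secondary and luminol, and quantified with Genespotter. The probes were GST-fused SH3 domains from four yeast species, produced in E. coli BL21(DE3), purified on glutathione Sepharose and incubated at 10 μg/ml overnight at 4°C on cellulose-bound synthetic 15-mer peptides with cysteines replaced by serines. Binding signal is the normalized, background-subtracted spot intensity averaged over replicates, and its arbitrary units differ between domains.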
row,Binder,SPOT peptide array binding signal intensity
1,VLRFLGFPLPIFEKG,2

# Molecular target: AgBbc1
# Experiment: as above
# In short: as §1
row,Binder,SPOT peptide array binding signal intensity
1,VLRFLGFPLPIFEKG,≤ 0

# Molecular target: AgBem1-D1
# Experiment: as above
# In short: as §1
row,Binder,SPOT peptide array binding signal intensity
1,VLRFLGFPLPIFEKG,24.5

# Molecular target: AgBzz1-D1
# Experiment: as above
# In short: as §1
row,Binder,SPOT peptide array binding signal intensity
1,VLRFLGFPLPIFEKG,15

# Molecular target: AgBzz1-D2
# Experiment: as above
# In short: as §1
row,Binder,SPOT peptide array binding signal intensity
1,VLRFLGFPLPIFEKG,≤ 0

# Molecular target: AgCyk3
# Experiment: as above
# In short: as §1
row,Binder,SPOT peptide array binding signal intensity
1,VLRFLGFPLPIFEKG,≤ 0

# Molecular target: AgFus1
# Experiment: as above
# In short: as §1
row,Binder,SPOT peptide array binding signal intensity
1,VLRFLGFPLPIFEKG,393

# Molecular target: AgHof1
# Experiment: as above
# In short: as §1
row,Binder,SPOT peptide array binding signal intensity
1,VLRFLGFPLPIFEKG,9

# Molecular target: AgHse1
# Experiment: as above
# In short: as §1
row,Binder,SPOT peptide array binding signal intensity
1,VLRFLGFPLPIFEKG,845

# Molecular target: AgLsb1
# Experiment: as above
# In short: as §1
row,Binder,SPOT peptide array binding signal intensity
1,VLRFLGFPLPIFEKG,7.75

# Molecular target: AgLsb4
# Experiment: as above
# In short: as §1
row,Binder,SPOT peptide array binding signal intensity
1,VLRFLGFPLPIFEKG,36

# Molecular target: AgMyo5
# Experiment: as above
# In short: as §1
row,Binder,SPOT peptide array binding signal intensity
1,VLRFLGFPLPIFEKG,0.5

# Molecular target: AgNbp2
# Experiment: as above
# In short: as §1
row,Binder,SPOT peptide array binding signal intensity
1,VLRFLGFPLPIFEKG,≤ 0

# Molecular target: AgRvs167
# Experiment: as above
# In short: as §1
row,Binder,SPOT peptide array binding signal intensity
1,VLRFLGFPLPIFEKG,1.67

# Molecular target: AgSho1
# Experiment: as above
# In short: as §1
row,Binder,SPOT peptide array binding signal intensity
1,VLRFLGFPLPIFEKG,31

# Molecular target: AgSla1-D1-D2
# Experiment: as above
# In short: as §1
row,Binder,SPOT peptide array binding signal intensity
1,VLRFLGFPLPIFEKG,3

# Molecular target: AgSla1-D3
# Experiment: as above
# In short: as §1
row,Binder,SPOT peptide array binding signal intensity
1,VLRFLGFPLPIFEKG,2

# Molecular target: CaAbp1-D1
# Experiment: as above
# In short: as §1
row,Binder,SPOT peptide array binding signal intensity
1,VLRFLGFPLPIFEKG,4

# Molecular target: CaAbp1-D2
# Experiment: as above
# In short: as §1
row,Binder,SPOT peptide array binding signal intensity
1,VLRFLGFPLPIFEKG,3.5

# Molecular target: CaBbc1
# Experiment: as above
# In short: as §1
row,Binder,SPOT peptide array binding signal intensity
1,VLRFLGFPLPIFEKG,≤ 0

# Molecular target: CaBem1-D1
# Experiment: as above
# In short: as §1
row,Binder,SPOT peptide array binding signal intensity
1,VLRFLGFPLPIFEKG,≤ 0

# Molecular target: CaBzz1-D1
# Experiment: as above
# In short: as §1
row,Binder,SPOT peptide array binding signal intensity
1,VLRFLGFPLPIFEKG,≤ 0

# Molecular target: CaBzz1-D2
# Experiment: as above
# In short: as §1
row,Binder,SPOT peptide array binding signal intensity
1,VLRFLGFPLPIFEKG,0.25

# Molecular target: CaCyk3
# Experiment: as above
# In short: as §1
row,Binder,SPOT peptide array binding signal intensity
1,VLRFLGFPLPIFEKG,≤ 0

# Molecular target: CaFus1
# Experiment: as above
# In short: as §1
row,Binder,SPOT peptide array binding signal intensity
1,VLRFLGFPLPIFEKG,3750

# Molecular target: CaHof1
# Experiment: as above
# In short: as §1
row,Binder,SPOT peptide array binding signal intensity
1,VLRFLGFPLPIFEKG,≤ 0

# Molecular target: CaHse1
# Experiment: as above
# In short: as §1
row,Binder,SPOT peptide array binding signal intensity
1,VLRFLGFPLPIFEKG,35.8

# Molecular target: CaLsb1
# Experiment: as above
# In short: as §1
row,Binder,SPOT peptide array binding signal intensity
1,VLRFLGFPLPIFEKG,1

# Molecular target: CaLsb4
# Experiment: as above
# In short: as §1
row,Binder,SPOT peptide array binding signal intensity
1,VLRFLGFPLPIFEKG,≤ 0

# Molecular target: CaMyo5
# Experiment: as above
# In short: as §1
row,Binder,SPOT peptide array binding signal intensity
1,VLRFLGFPLPIFEKG,≤ 0

# Molecular target: CaNbp2
# Experiment: as above
# In short: as §1
row,Binder,SPOT peptide array binding signal intensity
1,VLRFLGFPLPIFEKG,129

# Molecular target: CaRvs167
# Experiment: as above
# In short: as §1
row,Binder,SPOT peptide array binding signal intensity
1,VLRFLGFPLPIFEKG,8.5

# Molecular target: CaRvs167-3
# Experiment: as above
# In short: as §1
row,Binder,SPOT peptide array binding signal intensity
1,VLRFLGFPLPIFEKG,22.2

# Molecular target: CaSho1
# Experiment: as above
# In short: as §1
row,Binder,SPOT peptide array binding signal intensity
1,VLRFLGFPLPIFEKG,496

# Molecular target: CaSla1-D1-D2
# Experiment: as above
# In short: as §1
row,Binder,SPOT peptide array binding signal intensity
1,VLRFLGFPLPIFEKG,4

# Molecular target: CaSla1-D3
# Experiment: as above
# In short: as §1
row,Binder,SPOT peptide array binding signal intensity
1,VLRFLGFPLPIFEKG,4

# Molecular target: ScAbp1
# Experiment: as above
# In short: as §1
row,Binder,SPOT peptide array binding signal intensity
1,VLRFLGFPLPIFEKG,1.5

# Molecular target: ScBbc1
# Experiment: as above
# In short: as §1
row,Binder,SPOT peptide array binding signal intensity
1,VLRFLGFPLPIFEKG,1.5

# Molecular target: ScBem1-D1
# Experiment: as above
# In short: as §1
row,Binder,SPOT peptide array binding signal intensity
1,VLRFLGFPLPIFEKG,11.5

# Molecular target: ScBzz1-D1
# Experiment: as above
# In short: as §1
row,Binder,SPOT peptide array binding signal intensity
1,VLRFLGFPLPIFEKG,24

# Molecular target: ScBzz1-D2
# Experiment: as above
# In short: as §1
row,Binder,SPOT peptide array binding signal intensity
1,VLRFLGFPLPIFEKG,14

# Molecular target: ScCyk3
# Experiment: as above
# In short: as §1
row,Binder,SPOT peptide array binding signal intensity
1,VLRFLGFPLPIFEKG,80.5

# Molecular target: ScFus1
# Experiment: as above
# In short: as §1
row,Binder,SPOT peptide array binding signal intensity
1,VLRFLGFPLPIFEKG,404

# Molecular target: ScHof1
# Experiment: as above
# In short: as §1
row,Binder,SPOT peptide array binding signal intensity
1,VLRFLGFPLPIFEKG,≤ 0

# Molecular target: ScHse1
# Experiment: as above
# In short: as §1
row,Binder,SPOT peptide array binding signal intensity
1,VLRFLGFPLPIFEKG,2000

# Molecular target: ScLsb1
# Experiment: as above
# In short: as §1
row,Binder,SPOT peptide array binding signal intensity
1,VLRFLGFPLPIFEKG,≤ 0

# Molecular target: ScLsb2
# Experiment: as above
# In short: as §1
row,Binder,SPOT peptide array binding signal intensity
1,VLRFLGFPLPIFEKG,≤ 0

# Molecular target: ScLsb3
# Experiment: as above
# In short: as §1
row,Binder,SPOT peptide array binding signal intensity
1,VLRFLGFPLPIFEKG,≤ 0

# Molecular target: ScLsb4
# Experiment: as above
# In short: as §1
row,Binder,SPOT peptide array binding signal intensity
1,VLRFLGFPLPIFEKG,≤ 0

# Molecular target: ScMyo3
# Experiment: as above
# In short: as §1
row,Binder,SPOT peptide array binding signal intensity
1,VLRFLGFPLPIFEKG,0.5

# Molecular target: ScMyo5
# Experiment: as above
# In short: as §1
row,Binder,SPOT peptide array binding signal intensity
1,VLRFLGFPLPIFEKG,≤ 0

# Molecular target: ScNbp2
# Experiment: as above
# In short: as §1
row,Binder,SPOT peptide array binding signal intensity
1,VLRFLGFPLPIFEKG,19

# Molecular target: ScPex13
# Experiment: as above
# In short: as §1
row,Binder,SPOT peptide array binding signal intensity
1,VLRFLGFPLPIFEKG,≤ 0

# Molecular target: ScRvs167
# Experiment: as above
# In short: as §1
row,Binder,SPOT peptide array binding signal intensity
1,VLRFLGFPLPIFEKG,≤ 0

# Molecular target: ScSho1
# Experiment: as above
# In short: as §1
row,Binder,SPOT peptide array binding signal intensity
1,VLRFLGFPLPIFEKG,662

# Molecular target: ScSla1-D1-D2
# Experiment: as above
# In short: as §1
row,Binder,SPOT peptide array binding signal intensity
1,VLRFLGFPLPIFEKG,3

# Molecular target: ScSla1-D3
# Experiment: as above
# In short: as §1
row,Binder,SPOT peptide array binding signal intensity
1,VLRFLGFPLPIFEKG,≤ 0

# Molecular target: SpAbp1-D1
# Experiment: as above
# In short: as §1
row,Binder,SPOT peptide array binding signal intensity
1,VLRFLGFPLPIFEKG,1

# Molecular target: SpBbc1
# Experiment: as above
# In short: as §1
row,Binder,SPOT peptide array binding signal intensity
1,VLRFLGFPLPIFEKG,≤ 0

# Molecular target: SpBzz1-D1
# Experiment: as above
# In short: as §1
row,Binder,SPOT peptide array binding signal intensity
1,VLRFLGFPLPIFEKG,3.5

# Molecular target: SpBzz1-D2
# Experiment: as above
# In short: as §1
row,Binder,SPOT peptide array binding signal intensity
1,VLRFLGFPLPIFEKG,1

# Molecular target: SpCyk3
# Experiment: as above
# In short: as §1
row,Binder,SPOT peptide array binding signal intensity
1,VLRFLGFPLPIFEKG,3

# Molecular target: SpHof1
# Experiment: as above
# In short: as §1
row,Binder,SPOT peptide array binding signal intensity
1,VLRFLGFPLPIFEKG,13.8

# Molecular target: SpHof1-2
# Experiment: as above
# In short: as §1
row,Binder,SPOT peptide array binding signal intensity
1,VLRFLGFPLPIFEKG,5.5

# Molecular target: SpHof1-3
# Experiment: as above
# In short: as §1
row,Binder,SPOT peptide array binding signal intensity
1,VLRFLGFPLPIFEKG,486

# Molecular target: SpHse1
# Experiment: as above
# In short: as §1
row,Binder,SPOT peptide array binding signal intensity
1,VLRFLGFPLPIFEKG,1290

# Molecular target: SpLsb1
# Experiment: as above
# In short: as §1
row,Binder,SPOT peptide array binding signal intensity
1,VLRFLGFPLPIFEKG,≤ 0

# Molecular target: SpLsb4
# Experiment: as above
# In short: as §1
row,Binder,SPOT peptide array binding signal intensity
1,VLRFLGFPLPIFEKG,≤ 0

# Molecular target: SpMyo1
# Experiment: as above
# In short: as §1
row,Binder,SPOT peptide array binding signal intensity
1,VLRFLGFPLPIFEKG,≤ 0

# Molecular target: SpNbp2
# Experiment: as above
# In short: as §1
row,Binder,SPOT peptide array binding signal intensity
1,VLRFLGFPLPIFEKG,37.5

# Molecular target: SpPex13
# Experiment: as above
# In short: as §1
row,Binder,SPOT peptide array binding signal intensity
1,VLRFLGFPLPIFEKG,5

# Molecular target: SpRvs167
# Experiment: as above
# In short: as §1
row,Binder,SPOT peptide array binding signal intensity
1,VLRFLGFPLPIFEKG,≤ 0

# Molecular target: SpSla1-D1-D2
# Experiment: as above
# In short: as §1
row,Binder,SPOT peptide array binding signal intensity
1,VLRFLGFPLPIFEKG,3

# Molecular target: SpSla1-D3
# Experiment: as above
# In short: as §1
row,Binder,SPOT peptide array binding signal intensity
1,VLRFLGFPLPIFEKG,1
